Results published in PubChem BioAssay (EPA / NIEHS).
Results filed as inconclusive are left out. Calls of active or inactive are those of the source. The calls were made as follows: active = hit-call score of the fitted dose curve at least 0.9, where 1 is the maximum; inconclusive = response in the unintended direction; inactive = score below 0.9.

Assays:
[1] = target: human Colony Stimulating Factor 1 Receptor (CSF1R), CSF1R (gene 1436) (UniProt P07333); experiment: NVS_ENZ_hCSF1R: NovaScreen (NVS) Enzymatic Assay for human Colony Stimulating Factor 1 Receptor (CSF1R) (AID 2283150)
Method in brief: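 Cell-free recombinant human CSF1R kinase with fluorescent substrate, product separated by electrophoretic mobility shift; read 1 h after dosing. Primary screen at 25 uM in duplicate, actives then in concentration-response up to 50 uM, relative to DMSO.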

[2] = target: human Beta-secretase (BACE), BACE1 (gene 23621) (UniProt P56817); experiment: NVS_ENZ_hBACE: NovaScreen (NVS) Enzymatic Assay for human Beta-secretase (BACE) (AID 2283140);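 also: hits are inhibitors that reduce fluorescent substrate signal versus DMSO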
Method in brief: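 Recombinant BACE1 (SF9 extract) incubated with compound and fluorescent substrate, 1 h. Plates carried positive and DMSO negative controls. Initial single dose 25 uM, duplicate; confirmation by concentration series.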

[3] = target: human AKT serine/threonine Kinase 1 (AKT1), AKT1 (gene 207) (UniProt P31749); experiment: NVS_ENZ_hAKT1: NovaScreen (NVS) Enzymatic Assay for human AKT serine/threonine Kinase 1 (AKT1) (AID 2283138)
Method in brief: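 Signal loss relative to DMSO, measured by fluorescence after electrophoretic separation of substrate and product, indicates inhibition of recombinant enzyme. Readings at 1 h; screening at 25 uM, follow-up curves up to 50 uM.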

[4] = target: human AKT serine/threonine Kinase 2 (AKT2), AKT2 (gene 208) (UniProt P31751); experiment: NVS_ENZ_hAKT2: NovaScreen (NVS) Enzymatic Assay for human AKT serine/threonine Kinase 2 (AKT2) (AID 2283141)
Experimental: NVS_ENZ_hAKT2 is a biochemical, single-readout assay that uses extracted gene-proteins in a cell-free assay. Measurements were taken 1 hour after chemical dosing in a 384-well plate.NVS_ENZ_hAKT2 is one of one assay component(s) measured or calculated from the NVS_ENZ_hAKT2 assay. It is designed to make measurements of enzyme activity, a form of enzyme reporter, as detected with fluorescence intensity signals by Fluorescence and electrophoretic mobility shift technology.Data from the assay component NVS_ENZ_hAKT2 was analyzed into 1 assay endpoint. This assay endpoint, NVS_ENZ_hAKT2, was analyzed in the positive analysis fitting direction relative to DMSO as the negative control and baseline of activity. Using a type of enzyme reporter, loss-of-signal activity can be used to understand changes in the enzymatic activity as they relate to the gene AKT2. Furthermore, this assay endpoint can be referred to as a primary readout, because this assay has produced multiple assay endpoints where this one serves a enzymatic activity function. To generalize the intended target to other relatable targets, this assay endpoint is annotated to the kinase intended target family, where the subfamily is serine/threonine kinase. […]

[5] = target: human Dual Specificity Protein Phosphatase 3 (DUSP3), DUSP3 (gene 1845) (UniProt P51452); experiment: NVS_ENZ_hDUSP3: NovaScreen (NVS) Enzymatic Assay for human Dual Specificity Protein Phosphatase 3 (DUSP3) (AID 2283152);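 also: phosphatase activity of recombinant human DUSP3 on a fluorogenic substrate without cells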
Method in brief: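 Cell-free assay with recombinant human DUSP3 and fluorogenic substrate, read by fluorescence intensity. Primary screen ran duplicate at 25 uM; actives followed up in concentration series; loss of signal versus DMSO scored.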

[6] = target: Caspase-3 (Homo sapiens) (UniProt P42574); experiment: NVS_ENZ_hCASP3: NovaScreen (NVS) Enzymatic Assay for human Caspase 3 (CASP3) (AID 2283139)
Method in brief: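 Recombinant human caspase-3 from E. coli with a fluorogenic substrate, read by fluorescence 1 h after dosing. Primary screen in duplicate at 25 uM. Actives (for example ≥30% inhibition) rerun as concentration-response up to 50 uM.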

[7] = target: human Caspase 8 (CASP8), CASP8 (gene 841) (UniProt Q14790); experiment: NVS_ENZ_hCASP8: NovaScreen (NVS) Enzymatic Assay for human Caspase 8 (CASP8) (AID 2283146)
Method in brief: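 E. coli-expressed enzyme was used in a cell-free fluorogenic substrate assay read 1 h after dosing. Loss of signal was scored relative to DMSO, and the primary screen was run in duplicate at 25 uM.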

[8] = target: human Casein Kinase 1-delta (CK1D), CSNK1D (gene 1453) (UniProt P48730); experiment: NVS_ENZ_hCK1D: NovaScreen (NVS) Enzymatic Assay for human Casein Kinase 1-delta (CK1D) (AID 2283148)
Experimental: NVS_ENZ_hCK1D is a biochemical, single-readout assay that uses extracted gene-proteins in a cell-free assay. Measurements were taken 1 hour after chemical dosing in a 384-well plate.NVS_ENZ_hCK1D is one of one assay component(s) measured or calculated from the NVS_ENZ_hCK1D assay. It is designed to make measurements of enzyme activity, a form of enzyme reporter, as detected with fluorescence intensity signals by Fluorescence and electrophoretic mobility shift technology.Data from the assay component NVS_ENZ_hCK1D was analyzed into 1 assay endpoint. This assay endpoint, NVS_ENZ_hCK1D, was analyzed in the positive analysis fitting direction relative to DMSO as the negative control and baseline of activity. Using a type of enzyme reporter, loss-of-signal activity can be used to understand changes in the enzymatic activity as they relate to the gene CSNK1D. Furthermore, this assay endpoint can be referred to as a primary readout, because this assay has produced multiple assay endpoints where this one serves a enzymatic activity function. To generalize the intended target to other relatable targets, this assay endpoint is annotated to the kinase intended target family, where the subfamily is serine/threonine kinase.
(§1) Binding assays used specific radioligands (tritiated, iodinated) with non-radioactive competitive displacement ligands in agonist or antagonist protocols (as indicated) and various reference compounds and inhibitors to titrate specific binding to receptors and transporters. Most enzyme assays (CYPs, kinases, phosphatases, proteases, HDACs) used recombinant protein and specific substrates (fluorescence mostly, some colorimetric and radioactive) and inhibitors, followed by a biochemical separation of substrate and product. All assays for the biochemical HTS were initially run in duplicate at a single concentration (10 uM for CYP450 assays and 25 uM for all others). Assay-chemical combinations meeting a pre-defined threshold (e.g., 30% inhibition and other criteria defined below) were then run in singleton concentration-response format with maximum concentration of 20 uM for CYPs and 50 uM for all others. Each assay was run with positive and negative controls, and concurrent controls on every plate. The follow-up (secondary) screen tested active chemical-pairs in concentration series, as well as a few additional assays not tested in the primary screen, some selected negative inactives, and several cases re-run in the concentration series for confirmatory purposes.

[9] = target: human Caspase 4 (CASP4), CASP4 (gene 837) (UniProt P49662); experiment: NVS_ENZ_hCASP4: NovaScreen (NVS) Enzymatic Assay for human Caspase 4 (CASP4) (AID 2283143)
Experimental: NVS_ENZ_hCASP4 is a biochemical, single-readout assay that uses extracted gene-proteins from E. coli in a cell-free assay. Measurements were taken 2 hours after chemical dosing in a 96-well plate.NVS_ENZ_hCASP4 is one of one assay component(s) measured or calculated from the NVS_ENZ_hCASP4 assay. It is designed to make measurements of enzyme activity, a form of enzyme reporter, as detected with fluorescence intensity signals by Fluorescence technology.Data from the assay component NVS_ENZ_hCASP4 was analyzed into 1 assay endpoint. This assay endpoint, NVS_ENZ_hCASP4, was analyzed in the positive analysis fitting direction relative to DMSO as the negative control and baseline of activity. Using a type of enzyme reporter, loss-of-signal activity can be used to understand changes in the enzymatic activity as they relate to the gene CASP4. Furthermore, this assay endpoint can be referred to as a primary readout, because this assay has produced multiple assay endpoints where this one serves a enzymatic activity function. To generalize the intended target to other relatable targets, this assay endpoint is annotated to the protease intended target family, where the subfamily is cysteine protease.
as §1

[10] = target: CDK2 (gene 1017) (UniProt P24941); experiment: NVS_ENZ_hCDK2: NovaScreen (NVS) Enzymatic Assay for human Cyclin-Cependent Kinase 2 (CDK2) (AID 2283144)
Method in brief: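 Cell-free recombinant human CDK2 with fluorescent substrate, product separated by electrophoretic mobility shift; 1 hr read. Primary screen at 25 uM in duplicate, actives retested in concentration-response up to 50 uM; loss of signal versus DMSO.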

Sequence of Caspase-3 (Homo sapiens) (P42574 whole entry, looked up): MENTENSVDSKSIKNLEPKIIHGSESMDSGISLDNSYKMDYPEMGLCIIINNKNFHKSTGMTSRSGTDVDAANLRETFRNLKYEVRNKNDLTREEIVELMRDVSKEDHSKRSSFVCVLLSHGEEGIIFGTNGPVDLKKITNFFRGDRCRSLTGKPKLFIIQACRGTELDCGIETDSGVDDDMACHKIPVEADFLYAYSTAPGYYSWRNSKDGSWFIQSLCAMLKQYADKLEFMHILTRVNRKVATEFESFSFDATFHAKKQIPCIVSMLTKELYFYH
Sequence of human Beta-secretase (BACE), BACE1 (gene 23621) (P56817 whole entry, looked up): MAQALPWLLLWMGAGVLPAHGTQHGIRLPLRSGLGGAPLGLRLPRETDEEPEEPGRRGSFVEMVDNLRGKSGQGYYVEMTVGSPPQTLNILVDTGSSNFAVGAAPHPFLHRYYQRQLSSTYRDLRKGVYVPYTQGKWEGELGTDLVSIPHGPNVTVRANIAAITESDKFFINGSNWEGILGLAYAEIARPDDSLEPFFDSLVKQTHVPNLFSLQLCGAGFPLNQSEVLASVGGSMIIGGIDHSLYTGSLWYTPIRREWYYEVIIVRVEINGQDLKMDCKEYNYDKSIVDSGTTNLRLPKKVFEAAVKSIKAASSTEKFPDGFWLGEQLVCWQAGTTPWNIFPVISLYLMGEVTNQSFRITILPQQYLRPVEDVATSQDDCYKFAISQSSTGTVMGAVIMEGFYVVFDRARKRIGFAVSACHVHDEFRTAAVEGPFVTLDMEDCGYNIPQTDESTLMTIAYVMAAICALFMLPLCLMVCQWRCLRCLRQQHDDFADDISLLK
Sequence of human Caspase 8 (CASP8), CASP8 (gene 841) (Q14790 whole entry, looked up): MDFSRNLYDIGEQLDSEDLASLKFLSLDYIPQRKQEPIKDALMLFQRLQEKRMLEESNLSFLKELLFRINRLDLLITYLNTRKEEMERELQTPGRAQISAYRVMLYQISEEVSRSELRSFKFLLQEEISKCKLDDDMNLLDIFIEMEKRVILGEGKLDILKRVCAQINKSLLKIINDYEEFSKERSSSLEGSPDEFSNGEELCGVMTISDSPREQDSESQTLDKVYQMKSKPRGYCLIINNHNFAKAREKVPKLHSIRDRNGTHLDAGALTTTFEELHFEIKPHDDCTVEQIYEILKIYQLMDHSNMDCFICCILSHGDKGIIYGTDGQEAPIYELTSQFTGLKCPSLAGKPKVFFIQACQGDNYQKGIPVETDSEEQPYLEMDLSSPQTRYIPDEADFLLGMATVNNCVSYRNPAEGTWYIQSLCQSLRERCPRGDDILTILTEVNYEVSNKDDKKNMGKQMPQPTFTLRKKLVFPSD
Sequence of human Casein Kinase 1-delta (CK1D), CSNK1D (gene 1453) (P48730 whole entry, looked up): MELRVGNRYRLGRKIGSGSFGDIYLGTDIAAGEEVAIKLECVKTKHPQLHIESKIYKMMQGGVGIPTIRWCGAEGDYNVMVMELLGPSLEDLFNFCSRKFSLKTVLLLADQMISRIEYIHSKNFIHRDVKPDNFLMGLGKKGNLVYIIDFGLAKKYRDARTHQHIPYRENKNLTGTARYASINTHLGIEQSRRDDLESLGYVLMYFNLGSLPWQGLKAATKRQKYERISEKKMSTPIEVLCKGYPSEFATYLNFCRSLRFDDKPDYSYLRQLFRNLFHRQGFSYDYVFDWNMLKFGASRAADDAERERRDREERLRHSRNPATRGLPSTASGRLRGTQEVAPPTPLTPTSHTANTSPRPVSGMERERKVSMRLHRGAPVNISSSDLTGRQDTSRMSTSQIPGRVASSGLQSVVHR
Sequence of human Colony Stimulating Factor 1 Receptor (CSF1R), CSF1R (gene 1436) (P07333 whole entry, looked up): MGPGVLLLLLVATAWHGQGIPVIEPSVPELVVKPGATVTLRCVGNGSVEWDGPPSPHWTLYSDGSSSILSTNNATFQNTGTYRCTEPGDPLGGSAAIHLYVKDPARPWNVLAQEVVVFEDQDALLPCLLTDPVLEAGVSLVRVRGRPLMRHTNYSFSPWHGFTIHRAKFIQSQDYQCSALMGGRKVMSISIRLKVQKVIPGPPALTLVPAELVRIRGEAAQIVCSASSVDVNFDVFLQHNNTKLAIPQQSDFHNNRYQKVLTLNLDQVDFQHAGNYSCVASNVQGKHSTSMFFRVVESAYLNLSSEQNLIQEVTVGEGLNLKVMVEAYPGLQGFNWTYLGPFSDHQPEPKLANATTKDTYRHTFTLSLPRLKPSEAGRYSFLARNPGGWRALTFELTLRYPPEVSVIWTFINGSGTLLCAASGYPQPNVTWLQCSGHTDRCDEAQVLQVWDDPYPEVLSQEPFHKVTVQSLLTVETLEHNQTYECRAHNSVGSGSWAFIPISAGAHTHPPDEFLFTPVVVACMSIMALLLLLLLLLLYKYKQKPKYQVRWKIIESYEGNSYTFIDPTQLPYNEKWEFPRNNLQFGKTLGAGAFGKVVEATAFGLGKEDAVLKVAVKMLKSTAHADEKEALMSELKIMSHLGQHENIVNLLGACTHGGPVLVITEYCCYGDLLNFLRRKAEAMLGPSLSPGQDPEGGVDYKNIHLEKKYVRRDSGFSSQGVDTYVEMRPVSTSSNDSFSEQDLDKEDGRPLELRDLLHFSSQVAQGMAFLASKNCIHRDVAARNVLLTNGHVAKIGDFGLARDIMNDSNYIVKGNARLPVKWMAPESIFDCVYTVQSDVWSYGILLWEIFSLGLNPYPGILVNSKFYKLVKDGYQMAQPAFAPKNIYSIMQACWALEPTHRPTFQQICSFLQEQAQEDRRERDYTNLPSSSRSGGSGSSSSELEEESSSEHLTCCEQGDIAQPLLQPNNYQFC
Sequence of human AKT serine/threonine Kinase 1 (AKT1), AKT1 (gene 207) (P31749 whole entry, looked up): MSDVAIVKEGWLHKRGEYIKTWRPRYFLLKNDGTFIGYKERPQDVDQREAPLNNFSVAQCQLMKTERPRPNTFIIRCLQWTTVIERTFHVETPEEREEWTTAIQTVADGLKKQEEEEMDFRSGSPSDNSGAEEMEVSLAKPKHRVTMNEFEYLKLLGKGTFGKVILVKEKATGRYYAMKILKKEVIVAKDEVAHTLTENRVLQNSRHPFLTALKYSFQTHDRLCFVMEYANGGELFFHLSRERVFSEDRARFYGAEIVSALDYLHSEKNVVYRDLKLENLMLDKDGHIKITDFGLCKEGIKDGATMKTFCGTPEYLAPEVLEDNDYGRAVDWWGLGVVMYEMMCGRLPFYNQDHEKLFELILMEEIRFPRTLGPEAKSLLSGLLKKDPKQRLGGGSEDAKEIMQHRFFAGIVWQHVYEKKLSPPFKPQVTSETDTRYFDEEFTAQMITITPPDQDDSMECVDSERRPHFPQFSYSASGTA
Sequence of human Caspase 4 (CASP4), CASP4 (gene 837) (P49662 whole entry, looked up): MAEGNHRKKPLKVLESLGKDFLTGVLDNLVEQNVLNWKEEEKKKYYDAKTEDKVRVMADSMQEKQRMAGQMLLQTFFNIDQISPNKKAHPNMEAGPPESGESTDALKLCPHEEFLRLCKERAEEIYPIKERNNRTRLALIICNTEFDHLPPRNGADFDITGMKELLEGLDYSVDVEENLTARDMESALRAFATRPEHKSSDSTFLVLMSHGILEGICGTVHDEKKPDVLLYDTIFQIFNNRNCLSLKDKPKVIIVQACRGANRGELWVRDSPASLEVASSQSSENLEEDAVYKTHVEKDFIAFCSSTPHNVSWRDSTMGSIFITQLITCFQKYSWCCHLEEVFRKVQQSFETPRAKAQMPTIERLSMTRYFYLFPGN
Sequence of human Dual Specificity Protein Phosphatase 3 (DUSP3), DUSP3 (gene 1845) (P51452 whole entry, looked up): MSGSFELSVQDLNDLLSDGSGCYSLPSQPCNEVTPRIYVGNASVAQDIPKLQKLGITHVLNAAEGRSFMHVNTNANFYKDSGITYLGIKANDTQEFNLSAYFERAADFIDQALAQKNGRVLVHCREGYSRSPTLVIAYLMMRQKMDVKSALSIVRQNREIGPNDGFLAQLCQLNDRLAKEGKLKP
Sequence of human AKT serine/threonine Kinase 2 (AKT2), AKT2 (gene 208) (P31751 whole entry, looked up): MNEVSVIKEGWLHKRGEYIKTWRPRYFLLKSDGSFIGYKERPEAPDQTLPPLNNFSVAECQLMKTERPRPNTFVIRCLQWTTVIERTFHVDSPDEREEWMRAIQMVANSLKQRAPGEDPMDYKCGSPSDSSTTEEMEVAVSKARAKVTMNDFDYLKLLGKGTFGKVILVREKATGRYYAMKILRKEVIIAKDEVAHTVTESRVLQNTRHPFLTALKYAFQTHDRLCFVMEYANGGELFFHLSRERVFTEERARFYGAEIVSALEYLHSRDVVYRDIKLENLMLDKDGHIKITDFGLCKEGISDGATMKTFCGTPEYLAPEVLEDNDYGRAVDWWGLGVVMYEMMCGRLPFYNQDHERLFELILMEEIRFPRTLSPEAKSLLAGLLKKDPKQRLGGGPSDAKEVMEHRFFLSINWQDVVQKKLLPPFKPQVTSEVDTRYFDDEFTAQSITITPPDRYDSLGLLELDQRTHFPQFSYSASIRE

Q: How did the outcome [1] turn out when Nc1nc(Cl)nc2c1ncn2[C@H]1C[C@H](O)[C@@H](CO)O1 was run?
A: Its outcome is “inactive”.

Q: How did the outcome [2] turn out when CCc1nc(N)nc(N)c1-c1ccc(Cl)cc1 was run?
A: Its outcome is “inactive”.

Q: Which results are given for CCCCCCCCCCCCCCOS(=O)(=O)O?
A: AC50 [3]: 14.2 µM (active); AC50 [2]: 1.77 µM (active); AC50 [4]: 13.3 µM (active); AC50 [1]: 9.44 µM (active); AC50 [5]: 8.15 µM (active)

Q: Which outcome [6] does the source give for CCCCCCCC(=O)OC here?
A: Its outcome is “inactive”.

Q: CC(C)c1cccc(C(C)C)c1 was tested. Which outcome [7] did it give?
A: The outcome was “inactive”.

Q: How did the outcome [6] turn out when O=C1CCCCC1 was run?
A: The outcome was “inactive”.

Q: With Cc1c(C)c2c(c(C)c1O)CCC(C)(COc1ccc(CC3SC(=O)NC3=O)cc1)O2 (stereo not drawn) as the compound, how does the outcome [5] read?
A: Its outcome is “inactive”.

Q: COC(=O)[C@H]1[C@H]2C[C@@H]3c4[nH]c5cc(OC)ccc5c4CCN3C[C@H]2C[C@@H](OC(=O)c2cc(OC)c(OC)c(OC)c2)[C@@H]1OC was tested. Which AC50 [5] did it give?
A: The AC50 was 24.6 µM (active).

Q: With CC(=O)OC1CC(C)OC(C)O1 (stereo not drawn) as the compound, how does the outcome [6] read?
A: Its outcome is “inactive”.

Q: For O=C(O)CC(O)(CC(=O)O)C(=O)O, which outcome [1] is on record?
A: Its outcome is “inactive”.

Q: How did the outcome [8] turn out when CN(C)C(=O)NC1(c2ccccc2)CCN(CCC[C@]2(c3ccc(Cl)c(Cl)c3)CCCN(C(=O)c3ccccc3)C2)CC1 was run?
A: Its outcome is “inactive”.

Q: And the outcome [1]?
A: Its outcome is “inactive”.

Q: For CN(C)CCCN1c2ccccc2Sc2ccc(Cl)cc21, which outcome [2] is on record?
A: Its outcome is “inactive”.

Q: And the AC50 [5]?
A: The AC50 was 10.7 µM (active).

Q: For CC(C)COC(=O)CCCCC(=O)OCC(C)C, which AC50 [2] is on record?
A: The AC50 was 36.1 µM (active).

Q: CC(C)(C)c1ccccc1 was tested. Which outcome [2] did it give?
A: Its outcome is “inactive”.

Q: How did the outcome [9] turn out when Cc1ccc(-c2cc(C(F)(F)F)nn2-c2ccc(S(N)(=O)=O)cc2)cc1 was run?
A: Its outcome is “inactive”.

Q: What does the source list for O=C(Oc1ccccc1)c1cccc(C(=O)Oc2ccccc2)c1?
A: outcome [10]: inactive; outcome [8]: inactive

Q: Which outcome [3] does the source give for O=C1c2c(O)cccc2Cc2cccc(O)c21 here?
A: Its outcome is “inactive”.

Q: And the AC50 [6]?
A: Its AC50 is 13.1 µM (active).

Q: What about the AC50 [2] of the same compound?
A: The AC50 was 1.22 µM (active).

Q: And the AC50 [4]?
A: Its AC50 is 16 µM (active).

Q: And the AC50 [9]?
A: Its AC50 is 4.5 µM (active).

Q: And the AC50 [7]?
A: Its AC50 is 7.92 µM (active).

Q: How did the outcome [9] turn out when O=C(O)c1[nH]n(-c2ccc(S(=O)(=O)O)cc2)c(=O)c1N=Nc1ccc(S(=O)(=O)O)cc1 was run?
A: The outcome was “inactive”.

Q: And the AC50 [7]?
A: The AC50 was 7.11 µM (active).

Q: C=CCCCCCCCCCCCC was tested. Which outcome [8] did it give?
A: Its outcome is “inactive”.

Q: Which AC50 [2] does the source give for CCN(CC)CCOc1ccc(C(=C(Cl)c2ccccc2)c2ccccc2)cc1 here?
A: The AC50 was 14.7 µM (active).

Q: S=c1[nH]c2ccccc2s1 was tested. Which outcome [3] did it give?
A: Its outcome is “inactive”.

Q: And the outcome [9]?
A: The outcome was “inactive”.

Q: What does the source list for O=C(N[C@@H](c1ccccc1)[C@@H]1CCCCN1)c1cccc(C(F)(F)F)c1Cl?
A: outcome [8]: inactive; outcome [1]: inactive

Q: Which AC50 [2] does the source give for CCc1cc(C2=C(C(=O)O)N(c3ccccc3C(F)(F)F)S(=O)(=O)c3ccccc32)cc2c1OCO2 here?
A: The AC50 was 6.05 µM (active).

Q: What about the outcome [9] of the same compound?
A: The outcome was “inactive”.

Q: Which outcome [3] does the source give for CN(C)C(=O)NC1(c2ccccc2)CCN(CC[C@@]2(c3ccc(F)c(F)c3)CN(C(=O)c3ccccc3)CCO2)CC1 here?
A: The outcome was “inactive”.

Q: What about the outcome [6] of the same compound?
A: The outcome was “inactive”.

Q: For CC(N)=O, which outcome [8] is on record?
A: Its outcome is “inactive”.

Q: CCCC(=O)O was tested. Which outcome [3] did it give?
A: The outcome was “inactive”.

Q: How did the outcome [2] turn out when Cc1cc(SC2=C(O)C[C@@](CCc3ccc(N)cc3)(C(C)C)OC2=O)c(C(C)(C)C)cc1CO was run?
A: The outcome was “inactive”.

Q: For COc1ccc(OC(F)(F)F)cc1CN[C@H]1CCCN[C@H]1c1ccccc1, which outcome [3] is on record?
A: The outcome was “inactive”.

Q: And the outcome [10]?
A: Its outcome is “inactive”.

Q: What about the outcome [8] of the same compound?
A: The outcome was “inactive”.

Q: And the outcome [1]?
A: Its outcome is “inactive”.
